Results from PubChem BioAssay.
The source made the active and inactive calls.

Columns and labels:
[1] = test system: Plasmodium falciparum Sir2 (PF13_0152, Sir2A); test: Plasmodium falciparum Sir2A binding compounds – biochemical, small-molecule microarray, 635 nm fluorescence, primary screen (AID 1098); settings: fluorescence 635 nm, higher = more signal;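 further: score merges spot fluorescence intensity with its signal-to-noise ratio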
[2] = probe aDKK1 binding to arrayed compounds – biochemical, biotinylated probe, 635/667 nm fluorescence, primary screen (AID 1099); settings: small-molecule microarray, higher = more signal;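 further: score merges 667nm spot fluorescence with signal to noise across triplicate slides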
[3] = probe aCHRDL2 binding to arrayed compounds – biochemical, biotinylated probe, 635/667 nm fluorescence, primary screen (AID 1100); settings: small-molecule microarray, higher = more signal
[4] = change in splice reporter luminescence, either direction, cell-based, HEK293, spliceosome inhibition project, primary screen (AID 1101); settings: HEK293 splicing luciferase reporter, 24 h, higher = more signal, called active from +8 up or from −8 down;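 further: HEK293 cells carrying a splicing-competent luciferase reporter gene; test concentration not given here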
[5] = target: Fibroblast growth factor 10 (Homo sapiens) (UniProt O15520); test: compounds binding fibroblast growth factor 10 – biochemical, small-molecule microarray, 635 nm fluorescence, primary screen (AID 1102); settings: FGF10 binding, fluorescence 635 nm, higher = more signal
[6] = test system: glycogen synthase kinase-3 (GSK3A per assay name; protocol says GSK3B); test: compounds binding glycogen synthase kinase-3 – biochemical, small-molecule microarray, 635 nm fluorescence, GSK3A, primary screen (AID 1103); settings: fluorescence 635 nm, higher = more signal; further: the record names both GSK3A and GSK3B
[7] = target: Epidermal growth factor receptor (Homo sapiens) (UniProt P00533); test: compounds binding epidermal growth factor receptor – biochemical, small-molecule microarray, 635 nm fluorescence, primary screen (AID 1104); settings: EGFR binding, higher = more signal;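 further: score merges 667 nm emission intensity with spot signal to noise over triplicate slides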
[8] = target: Follistatin-related protein 3 (Homo sapiens) (UniProt O95633); test: compounds binding follistatin-related protein 3 – biochemical, small-molecule microarray, 635 nm fluorescence, primary screen (AID 1105); settings: FSTL3 binding, higher = more signal;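 further: score merges emission near 667 nm and signal to noise per printed spot across three slides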
[9] = target: Dickkopf-related protein 1 (Homo sapiens) (UniProt O94907); test: small molecules binding DKK1 protein – biochemical, small-molecule microarray, 635 nm fluorescence scan, primary screen (AID 1106); settings: higher = more signal;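 further: score merges emission near 667 nm with signal to noise over three replicate slides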
[10] = test system: Inhibin beta A chain (activin A); test: small molecules binding activin A – biochemical, small-molecule microarray, 635 nm fluorescence scan, primary screen (AID 1107); settings: INHBA, higher = more signal;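 further: mouse activin A protein probed at 4.33 µg/mL on printed slides; score merges bound-protein fluorescence near 667 nm with spot signal-to-noise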
[11] = test system: Human papillomavirus type 1a protein E7 (residues 44-93); test: small molecules binding HPV E7 44-93 – biochemical, small-molecule microarray, residues 44-93, 635 nm fluorescence, primary screen (AID 1108); settings: fluorescence 635 nm, higher = more signal;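 further: E7 fragment applied at 1 µg/mL in TBST for 1 h at 4 C; score combines spot fluorescence with its signal to noise ratio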
[12] = hepatitis C replication reporter changes, two-sided – Huh7 cells, luciferase reporter, HCV replication inhibitor project, primary screen (AID 1109); settings: Huh7 HCV replicon luciferase reporter, 48 h; higher = more signal;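 further: huh7 hepatoma cells harbouring a luciferase neomycin HCV replicon reporter; luciferase luminescence as measure of HCV replicon replication; test concentration not given here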
[13] = target: Left-right determination factor 2 (Homo sapiens) (UniProt O00292); test: small molecules binding LEFTY2 protein – biochemical, small-molecule microarray, 635 nm fluorescence scan, primary screen (AID 1110); settings: higher = more signal
[14] = target: Calmodulin-1 (Homo sapiens) (UniProt P0DP23); test: small molecules binding calmodulin-1 with EGTA – biochemical, small-molecule microarray, Cy5-labelled CALM1, profiling panel (AID 1111); settings: Cy5-CALM1 binding fluorescence, higher = more signal;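 further: labelled calmodulin applied in Tris saline Tween buffer holding calcium plus EGTA and DTT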
[15] = target: Calmodulin-1 (Homo sapiens) (UniProt P0DP23); test: small molecules binding Ca-loaded calmodulin-1 – biochemical, small-molecule microarray, Cy5-labelled CALM1, plus calcium, artefact control for SMM control-protein annotation, profiling panel (AID 1112); settings: Cy5-CALM1 binding fluorescence, higher = more signal;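 further: score merges spot fluorescence with signal to noise from triplicate slides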
[16] = probe aWnt5a binding to arrayed compounds – biochemical, biotinylated probe, 635/667 nm fluorescence, primary screen (AID 1113); settings: small-molecule microarray, higher = more signal;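 further: score merges 667 nm fluorescence intensity with signal-to-noise per printed feature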
[17] = probe aShh binding to arrayed compounds – biochemical, biotinylated probe, 635/667 nm fluorescence, primary screen (AID 1114); settings: small-molecule microarray, higher = more signal;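 further: probe is biotin-labelled aShh protein from a stem cell growth factor screen; measures binding of labelled protein to compounds printed on the slide; score merges feature fluorescence at 667 nm with signal-to-noise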
[18] = probe aNog binding to arrayed compounds – biochemical, biotinylated probe, 635/667 nm fluorescence, primary screen (AID 1115); settings: small-molecule microarray, higher = more signal;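 further: probe is biotinylated aNog protein used at 0.15 µg/mL for 1 h at 4 C; z-score combines 667 nm fluorescence of each spot with its signal to noise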
[19] = target: Torsin-1A-interacting protein 1 (Homo sapiens) (UniProt Q5JTV8); test: compound microarray binding of lysate hLAP1 – cell lysate, small-molecule microarray, COS7 lysate, 635/667 nm fluorescence, primary screen (AID 1116); settings: 635 nm fluorescence, higher = more signal
[20] = target: Alpha-bungarotoxin (Bungarus multicinctus) (UniProt P60615); test: compounds binding labelled alpha-BTX control protein – biochemical, small-molecule microarray, Alexa647 label, 635/667 nm fluorescence, artefact control for SMM control protein annotation, profiling panel (AID 1117); settings: alpha-BTX-A647 binding fluorescence, higher = more signal
Chain of Alpha-bungarotoxin (Bungarus multicinctus) (P60615 whole entry, looked up): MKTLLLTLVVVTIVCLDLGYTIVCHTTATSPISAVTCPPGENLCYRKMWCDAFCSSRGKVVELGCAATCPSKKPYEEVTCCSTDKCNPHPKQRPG

Chain of Fibroblast growth factor 10 (Homo sapiens) (O15520 whole entry, looked up): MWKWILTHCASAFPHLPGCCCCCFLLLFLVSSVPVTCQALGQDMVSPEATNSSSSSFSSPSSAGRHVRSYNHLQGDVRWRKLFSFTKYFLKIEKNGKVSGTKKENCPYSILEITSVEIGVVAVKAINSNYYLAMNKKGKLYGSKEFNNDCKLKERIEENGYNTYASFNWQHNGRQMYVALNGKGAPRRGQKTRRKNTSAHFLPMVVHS
Chain of Epidermal growth factor receptor (Homo sapiens) (P00533 whole entry, looked up): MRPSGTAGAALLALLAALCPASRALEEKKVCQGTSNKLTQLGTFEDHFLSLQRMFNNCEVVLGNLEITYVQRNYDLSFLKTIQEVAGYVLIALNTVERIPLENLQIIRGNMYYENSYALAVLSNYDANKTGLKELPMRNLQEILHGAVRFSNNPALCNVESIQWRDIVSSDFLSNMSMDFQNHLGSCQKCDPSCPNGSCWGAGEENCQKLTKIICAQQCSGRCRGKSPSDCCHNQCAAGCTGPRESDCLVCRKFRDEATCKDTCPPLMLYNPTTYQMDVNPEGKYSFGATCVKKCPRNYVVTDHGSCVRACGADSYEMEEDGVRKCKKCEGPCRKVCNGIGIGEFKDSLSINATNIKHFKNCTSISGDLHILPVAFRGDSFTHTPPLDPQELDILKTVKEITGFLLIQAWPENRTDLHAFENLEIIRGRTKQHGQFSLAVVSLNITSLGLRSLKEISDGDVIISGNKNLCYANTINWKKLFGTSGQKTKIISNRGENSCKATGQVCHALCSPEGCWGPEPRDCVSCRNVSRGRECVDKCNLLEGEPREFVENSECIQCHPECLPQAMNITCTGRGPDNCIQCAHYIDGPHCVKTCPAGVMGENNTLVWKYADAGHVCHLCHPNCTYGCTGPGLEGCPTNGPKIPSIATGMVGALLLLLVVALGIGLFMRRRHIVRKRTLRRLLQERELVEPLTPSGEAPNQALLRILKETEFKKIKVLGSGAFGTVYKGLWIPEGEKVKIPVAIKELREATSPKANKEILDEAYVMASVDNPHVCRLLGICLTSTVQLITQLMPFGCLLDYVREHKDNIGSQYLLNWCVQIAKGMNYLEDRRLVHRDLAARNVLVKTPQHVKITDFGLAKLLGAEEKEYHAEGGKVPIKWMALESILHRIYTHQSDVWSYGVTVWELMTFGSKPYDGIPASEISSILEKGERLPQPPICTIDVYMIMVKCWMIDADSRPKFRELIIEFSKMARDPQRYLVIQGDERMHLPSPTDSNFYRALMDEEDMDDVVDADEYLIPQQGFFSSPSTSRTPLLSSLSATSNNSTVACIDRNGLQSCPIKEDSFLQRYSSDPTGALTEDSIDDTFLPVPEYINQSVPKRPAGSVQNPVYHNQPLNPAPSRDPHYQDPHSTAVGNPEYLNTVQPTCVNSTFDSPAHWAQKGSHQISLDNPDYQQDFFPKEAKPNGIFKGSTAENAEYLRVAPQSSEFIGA
Chain of Left-right determination factor 2 (Homo sapiens) (O00292 whole entry, looked up): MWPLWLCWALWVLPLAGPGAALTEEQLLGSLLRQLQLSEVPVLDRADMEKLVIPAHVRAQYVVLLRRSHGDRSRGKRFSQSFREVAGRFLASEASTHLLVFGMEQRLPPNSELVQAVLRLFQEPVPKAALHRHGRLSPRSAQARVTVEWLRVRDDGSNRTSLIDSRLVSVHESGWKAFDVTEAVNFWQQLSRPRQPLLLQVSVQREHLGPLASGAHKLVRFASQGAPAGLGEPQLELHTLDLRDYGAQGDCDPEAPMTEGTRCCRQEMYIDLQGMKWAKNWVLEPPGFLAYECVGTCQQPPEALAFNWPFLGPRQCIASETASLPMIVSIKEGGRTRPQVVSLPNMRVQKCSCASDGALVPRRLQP
Chain of Follistatin-related protein 3 (Homo sapiens) (O95633 whole entry, looked up): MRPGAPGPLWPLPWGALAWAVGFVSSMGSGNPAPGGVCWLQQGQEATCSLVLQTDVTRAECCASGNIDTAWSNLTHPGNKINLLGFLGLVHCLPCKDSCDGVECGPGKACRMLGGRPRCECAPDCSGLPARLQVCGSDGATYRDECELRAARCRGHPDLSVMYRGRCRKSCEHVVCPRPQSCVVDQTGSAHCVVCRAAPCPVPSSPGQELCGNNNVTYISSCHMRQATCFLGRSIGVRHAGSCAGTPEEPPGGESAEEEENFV
Chain of Dickkopf-related protein 1 (Homo sapiens) (O94907 whole entry, looked up): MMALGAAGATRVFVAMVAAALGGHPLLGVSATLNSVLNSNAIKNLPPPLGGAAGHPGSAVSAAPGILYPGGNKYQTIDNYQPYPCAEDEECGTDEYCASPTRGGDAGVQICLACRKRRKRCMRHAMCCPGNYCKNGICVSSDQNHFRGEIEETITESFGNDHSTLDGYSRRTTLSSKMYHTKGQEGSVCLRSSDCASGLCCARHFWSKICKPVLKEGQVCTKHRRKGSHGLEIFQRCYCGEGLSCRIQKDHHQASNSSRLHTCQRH
Chain of Torsin-1A-interacting protein 1 (Homo sapiens) (Q5JTV8 whole entry, looked up): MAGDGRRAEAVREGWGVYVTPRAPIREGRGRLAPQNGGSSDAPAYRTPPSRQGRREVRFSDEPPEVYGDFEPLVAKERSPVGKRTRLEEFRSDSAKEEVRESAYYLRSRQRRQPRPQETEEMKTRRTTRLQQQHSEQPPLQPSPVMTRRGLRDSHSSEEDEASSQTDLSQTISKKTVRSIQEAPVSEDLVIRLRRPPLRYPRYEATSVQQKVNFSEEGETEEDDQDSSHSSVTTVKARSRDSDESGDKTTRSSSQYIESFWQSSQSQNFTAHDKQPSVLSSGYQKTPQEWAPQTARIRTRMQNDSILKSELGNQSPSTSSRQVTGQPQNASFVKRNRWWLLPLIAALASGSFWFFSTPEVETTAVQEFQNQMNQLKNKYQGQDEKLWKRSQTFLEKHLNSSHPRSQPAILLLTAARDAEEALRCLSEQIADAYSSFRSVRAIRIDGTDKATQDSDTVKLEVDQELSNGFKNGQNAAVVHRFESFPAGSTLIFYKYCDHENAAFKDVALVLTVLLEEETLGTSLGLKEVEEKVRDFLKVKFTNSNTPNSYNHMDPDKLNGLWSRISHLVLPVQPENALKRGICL

| Compound | composite z-score [1] | composite z-score [2] | composite z-score [3] | z-score [4] | composite z-score [5] | composite z-score [6] | composite z-score [7] | composite z-score [8] | composite z-score [9] | composite z-score [10] | composite z-score [11] | z-score [12] | composite z-score [13] | composite z-score [14] | composite z-score [15] | composite z-score [16] | composite z-score [17] | composite z-score [18] | composite z-score [19] | composite z-score [20] |
| --- | --- | --- | --- | --- | --- | --- | --- | --- | --- | --- | --- | --- | --- | --- | --- | --- | --- | --- | --- | --- |
| O=C1C[C@@H](O)[C@@H](O)[C@@H]2[C@@H]3C(=O)N(c4cccc(Oc5ccccc5)c4)C(=O)[C@@H]3CC[C@H]12 | 0.326 | -0.18 | -0.709 | 0.218 (inactive) | 0.595 | 0.572 | 0.573 | 0.814 | 0.846 | -0.173 | -0.252 | 0.33 | 0.43 | 0.118 | -0.294 | -0.128 | -0.366 | -0.341 | 0.132 | 0.62 |
| COc1cccc([C@H]2Oc3ccc(OC)cc3C(=NOC(C)CN3CCCCc4nc(C)c(C)cc43)[C@@H]2O)c1 (stereo not given in full) | -0.0106 | -0.151 | -0.223 | -0.49 (inactive) | 0.422 | -0.313 | 0.132 | 0.179 | 0.064 | 0.937 | -0.168 | -2.48 | 0.321 | 0.147 | -0.861 | -0.148 | 0.151 | -0.219 | 0.29 | 0.385 |
| CC(C)CON=C1C[C@@H](O)[C@@H](O)[C@@H]2[C@@H]3C(=O)N(C(C)(C)C)C(=O)[C@@H]3CC[C@H]12 | 0.801 | 0.454 | 0.562 | 0.886 (inactive) | -0.294 | -0.516 | -0.205 | -0.743 | -0.82 | -0.576 | 1.05 | -0.451 | -0.23 | -0.302 | 0.412 | -0.124 | -0.262 | 0.0589 | 0.274 | 1.5 |
| C=CC[C@@H]1C=C[C@H](ON=C2[C@H]3CCn4c(=O)n(-c5ccccc5)c(=O)n4[C@H]3[C@H](O)[C@@H]3O[C@H]23)[C@@H](CO)O1 | 0.482 | -0.378 | -0.548 | 0.492 (inactive) | 0.51 | -0.596 | 0.55 | 0.485 | 0.536 | 0.376 | -0.268 | -3.56 | 0.402 | 0.991 | -0.0461 | -0.147 | -0.0752 | -0.534 | 0.16 | 0.744 |
| CCOC(=O)[C@H](CC(C)C)NC(=O)CCC1CC(OC(=O)NCCc2ccc(F)cc2)CC2(CCCC(COC(=O)NCCc3ccccc3OC)O2)O1 (stereo not given in full) | 0.82 | -0.186 | -0.313 | -0.135 (inactive) | 0.768 | 0.773 | 0.603 | 0.744 | 0.526 | -0.0274 | 1.29 | -1.38 | 0.61 | 1.57 | 0.535 | -0.119 | 0.157 | -0.0787 | 0.793 | 0.493 |
